± gives the standard deviation.
Columns and labels:
Details in all cases: modulator concentration 10 µM
[1] = system: RAW-Dual (murine macrophage reporter line); test: NF-kB reporter (SEAP) activity fold change vs agonist alone; higher = enhanced NF-kB activity
Procedure, shortened: (§1)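 Overnight stimulation with a PRR agonist followed pre-incubation for 1 hour at 37 °C with compound at 10 μM final. This was done in RAW-Dual murine macrophage reporter cells seeded at 50 000 per well in 384-well plates. NF-κB (SEAP, QUANTI-Blue absorbance at 620 nm) and IRF (Lucia luciferase, QUANTI-Luc luminescence) were read from the supernatant. Each reporter's fold change relative to the mean agonist-only control on the same plate was averaged over replicate plates.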

[2] = system: RAW-Dual (murine macrophage reporter line); test: IRF reporter (Lucia luciferase) activity fold change vs agonist alone; higher = enhanced IRF activity
Procedure, shortened: as §1

[3] = system: RAW-Dual (murine macrophage reporter line); test: viability score (confluency relative to resting cells, overnight) (fraction); higher = more viable, active = viable (0.7 or more)
Procedure, shortened: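 RAW-Dual macrophages in 384-well plates were exposed overnight to compound at 10 μM final. Confluency was imaged with IncuCyte, and two confluency masks were generated with IncuCyte software over all imaged wells. The viability score is confluency expressed relative to resting cells. Compounds were called viable if both masks exceeded 70% of resting cells.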

[4] = agonist: CpG ODN 1826 0.5 ug/mL

SMILES	NF-kB reporter [1, 4]	NF-kB reporter ([1]; agonist: LPS 0.1 ug/mL)	NF-kB reporter ([1]; agonist: MPLA […])	IRF reporter ([2]; agonist: 3'3'-cGAMP 10 ug/mL)	IRF reporter ([2]; agonist: LPS 0.1 ug/mL)	IRF reporter ([2]; agonist: MPLA […])	viability score [3]
Cc1ccc(C2=NN3C(=N)C(=Cc4c[nH]c5ccccc45)C(=O)N=C3S2)cc1	0.997 ± 0.079	1.03 ± 0.065	0.932 ± 0.058	0.974 ± 0.024	1.38 ± 0.2	1.12 ± 0.21	1.01 (active)
CC(C)(O)CNc1nc(Nc2ccnc(C(F)(F)F)c2)nc(-c2cccc(C(F)(F)F)n2)n1	1.13 ± 0.37	1.19 ± 0.079	1.12 ± 0.087	1.01 ± 0.053	1.3 ± 0.19	1.54 ± 0.15	0.999 (active)
O=[N+]([O-])c1cc2c(cc1C=Nc1ccc(O)cc1)OCO2	0.842 ± 0.14	1.09 ± 0.17	1.27 ± 0.11	0.443 ± 0.011	1.19 ± 0.15	1.12 ± 0.22	1 (active)
O=C1CN(/N=C/c2ccc([N+](=O)[O-])o2)C(=O)N1	1.13 ± 0.27	1.14 ± 0.087	0.87 ± 0.068	0.821 ± 0.029	1.21 ± 0.16	1.14 ± 0.17	0.994 (active)
CN(C)C/C=C/C(=O)Nc1cc2c(Nc3ccc(F)c(Cl)c3)ncnc2cc1O[C@H]1CCOC1.O=C(O)/C=C\C(=O)O.O=C(O)/C=C\C(=O)O	0.365 ± 0.017	0.661 ± 0.089	0.613 ± 0.034	0.418 ± 0.026	0.795 ± 0.17	0.855 ± 0.3	0.999 (active)
COc1ccc(NCN2C(=O)c3ccccc3C2=O)c(OC)c1	0.844 ± 0.066	0.972 ± 0.058	1.08 ± 0.1	0.911 ± 0.044	1.42 ± 0.084	1.61 ± 0.21	0.991 (active)
O=C1Nc2ccc(Cl)cc2[C@@](C#CC2CC2)(C(F)(F)F)O1	0.352 ± 0.029	0.486 ± 0.024	0.631 ± 0.02	0.964 ± 0.056	0.715 ± 0.092	1.47 ± 0.2	0.114 (inactive)
Cc1cccc(OCCCOc2cccc3cccnc23)c1C	0.735 ± 0.068	0.895 ± 0.055	1.07 ± 0.1	0.974 ± 0.053	1.44 ± 0.083	1.7 ± 0.22	0.978 (active)
CCN(CC)CCOC(=O)c1ccc(N)cc1.Cl	1.29 ± 0.2	1.08 ± 0.26	1.89 ± 0.82	0.923 ± 0.039	1.22 ± 0.43	1.16 ± 0.13	0.996 (active)
CN1CCN(CCCN2c3ccccc3Sc3ccc(C(F)(F)F)cc32)CC1.Cl.Cl	0.958 ± 0.043	1.03 ± 0.11	1.3 ± 0.11	0.788 ± 0.056	1.12 ± 0.22	1.22 ± 0.39	1.02 (active)
O=c1c(O)c(-c2ccccc2)oc2cc(O)ccc12	1.21 ± 0.34	1.37 ± 0.084	1.43 ± 0.15	0.764 ± 0.026	0.947 ± 0.12	0.789 ± 0.077	1 (active)
C=CCN1C(=O)C(C)(C)COc2cc(NC(=O)c3ccc(Br)o3)ccc21	1.25 ± 0.11	0.93 ± 0.21	1.07 ± 0.037	0.53 ± 0.046	0.933 ± 0.096	0.982 ± 0.24	0.994 (active)
CNC(=NC#N)NCCSCc1nc[nH]c1C	0.952 ± 0.073	0.94 ± 0.11	1.03 ± 0.16	1.01 ± 0.032	1.21 ± 0.14	1.36 ± 0.16	1.03 (active)
O=C(NCC1CCN(C(=O)c2ccncc2)CC1)c1ccc(Oc2ccccc2)cc1	0.988 ± 0.058	0.954 ± 0.096	0.893 ± 0.026	0.873 ± 0.066	0.882 ± 0.057	0.932 ± 0.12	0.997 (active)
CCC(C(=O)N1CCC2(CC1)CC2(F)F)c1ccccc1 (centres undefined)	1.08 ± 0.069	1.08 ± 0.098	1.62 ± 0.45	1.06 ± 0.048	1.19 ± 0.24	1.36 ± 0.33	0.911 (active)
COCC(C)NC(=O)c1ccc(Cl)c(Cl)c1 (centres undefined)	1.13 ± 0.12	0.926 ± 0.079	0.984 ± 0.043	0.953 ± 0.034	0.966 ± 0.05	0.992 ± 0.1	0.997 (active)
CCn1nccc1C(=O)N1CCN(S(C)(=O)=O)CC1	1.02 ± 0.066	0.929 ± 0.092	0.991 ± 0.028	1.01 ± 0.069	0.994 ± 0.061	0.847 ± 0.13	1 (active)
c1ccc(-c2cc3c4cccn4ccn3c2)cc1	1.03 ± 0.1	0.87 ± 0.068	0.848 ± 0.085	0.31 ± 0.029	1.29 ± 0.21	1.32 ± 0.39	1.04 (active)
CC(Nc1ccc(N)cc1)=C1C(=O)c2ccccc2C1=O	0.913 ± 0.083	0.855 ± 0.043	1.01 ± 0.09	0.888 ± 0.059	1.49 ± 0.1	1.68 ± 0.15	1 (active)
Clc1ccc(Nc2nc3nonc3nc2NC2C3CC4CC(C3)CC2C4)cc1 (centres undefined)	1.15 ± 0.12	1.15 ± 0.07	1.2 ± 0.096	0.702 ± 0.27	1.32 ± 0.17	1.15 ± 0.16	0.931 (active)
O=C(O)CCCCC1SCC2NC(=O)NC21 (centres undefined)	0.935 ± 0.067	1.13 ± 0.078	0.96 ± 0.078	0.953 ± 0.072	1.18 ± 0.075	1.12 ± 0.25	0.997 (active)
C=CC(=O)Nc1cccc(Nc2nc(Nc3ccc(N4CCN(C(C)=O)CC4)cc3OC)ncc2C(F)(F)F)c1	0.634 ± 0.16	0.662 ± 0.035	0.977 ± 0.086	0.0805 ± 0.0073	0.438 ± 0.14	0.406 ± 0.04	0.926 (active)
Br.CCCc1cc(-c2nc(-c3ccc(C)cc3)cs2)ccn1	1.09 ± 0.18	1.24 ± 0.12	1.08 ± 0.15	1.04 ± 0.069	1.3 ± 0.22	1.65 ± 0.32	0.993 (active)
Nc1ncnc2c1ncn2[C@@H]1O[C@H](COP(=O)(O)O)[C@@H](O)[C@H]1O [Prestw-356]	1.37 ± 0.16	1.09 ± 0.11	1.23 ± 0.12	1.32 ± 0.069	1.21 ± 0.16	1.36 ± 0.28	1.03 (active)
O=C(NCCN1CCOCC1)c1cc2nc(-c3ccccc3)cc(C(F)(F)F)n2n1	0.898 ± 0.078	1.06 ± 0.091	0.933 ± 0.061	0.607 ± 0.033	1.09 ± 0.098	1.01 ± 0.09	1 (active)
CCS(=O)(=O)c1ccc(-c2ccc(NC(=O)c3cccc(OC)c3OC)cc2)nn1	0.914 ± 0.059	0.977 ± 0.1	1.01 ± 0.1	1.05 ± 0.053	1.2 ± 0.26	1.36 ± 0.4	0.955 (active)
O=C(O)c1cc(S(=O)(=O)N2CCCCC2)c(Cl)cc1Cl	0.937 ± 0.082	1.04 ± 0.087	0.965 ± 0.12	0.912 ± 0.11	1.18 ± 0.11	1.06 ± 0.28	1.01 (active)
